From paper PMC7862700, “An all-to-all approach to the identification of sequence-specific readers for epigenetic DNA modifications on cytosine”

Legend:
Experiment in all cases: DAPPL (digital affinity profiling via proximity ligation, sequencing); 10 mM Tris-HCl pH 7.5, 50 mM NaCl, 1 mM DTT, 4% glycerol, room temperature, 30 min; GST-TFs on glutathione beads, 16-mer random dsDNA library, 0.1% formaldehyde crosslink after washing; high values mean tight binding
FLI1 = biological target: T1, FLI1 (Homo sapiens, UniProt Q01543 1-452); settings: protein: recombinant; tags: N-terminal GST; dsDNA, one strand shown
T1 sequence: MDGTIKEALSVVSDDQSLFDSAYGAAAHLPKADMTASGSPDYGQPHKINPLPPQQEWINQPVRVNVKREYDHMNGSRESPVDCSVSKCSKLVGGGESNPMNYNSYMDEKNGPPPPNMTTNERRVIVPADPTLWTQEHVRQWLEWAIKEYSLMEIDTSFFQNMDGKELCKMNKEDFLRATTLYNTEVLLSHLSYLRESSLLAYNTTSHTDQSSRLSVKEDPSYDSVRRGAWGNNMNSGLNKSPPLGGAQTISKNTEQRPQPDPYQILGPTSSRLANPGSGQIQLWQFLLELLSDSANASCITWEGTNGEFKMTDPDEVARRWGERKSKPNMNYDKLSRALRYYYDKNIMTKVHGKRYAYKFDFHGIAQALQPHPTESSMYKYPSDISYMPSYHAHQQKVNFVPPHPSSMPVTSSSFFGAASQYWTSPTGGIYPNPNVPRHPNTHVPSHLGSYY
Summary of the method: (§1)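 Yeast served to express human transcription factors as GST fusions, which were then captured on glutathione beads and labelled with DNA barcodes. Pooled with a tag-only sample, they were incubated with 200 nmole of a 16-mer random double-stranded DNA library for 30 min at room temperature in Tris/NaCl/DTT/glycerol buffer, washed, crosslinked with 0.1% formaldehyde, ligated by proximity, amplified by PCR and sequenced. Dividing each hexamer's read frequency for a factor by its frequency for the tag-only sample gives the binding signal.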

ELK1 = biological target: T2, ELK1 (Homo sapiens, UniProt P19419 1-428); settings: protein: recombinant; tags: N-terminal GST; dsDNA, one strand shown
T2 sequence: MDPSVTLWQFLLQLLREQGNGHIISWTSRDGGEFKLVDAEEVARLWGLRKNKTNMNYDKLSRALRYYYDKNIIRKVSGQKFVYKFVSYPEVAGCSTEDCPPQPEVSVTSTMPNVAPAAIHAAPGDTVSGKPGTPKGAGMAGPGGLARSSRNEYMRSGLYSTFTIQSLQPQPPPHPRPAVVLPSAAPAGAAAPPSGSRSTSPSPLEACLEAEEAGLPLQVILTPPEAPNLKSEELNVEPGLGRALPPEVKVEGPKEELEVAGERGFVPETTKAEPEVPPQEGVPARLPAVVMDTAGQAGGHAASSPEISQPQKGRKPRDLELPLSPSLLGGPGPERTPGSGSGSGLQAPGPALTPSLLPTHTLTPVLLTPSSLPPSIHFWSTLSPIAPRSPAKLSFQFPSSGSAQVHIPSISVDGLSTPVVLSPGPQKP
Summary of the method: as §1

GABPA = biological target: T3, GABPA (Homo sapiens, UniProt Q06546 1-454); settings: protein: recombinant; tags: N-terminal GST; dsDNA, one strand shown
T3 sequence: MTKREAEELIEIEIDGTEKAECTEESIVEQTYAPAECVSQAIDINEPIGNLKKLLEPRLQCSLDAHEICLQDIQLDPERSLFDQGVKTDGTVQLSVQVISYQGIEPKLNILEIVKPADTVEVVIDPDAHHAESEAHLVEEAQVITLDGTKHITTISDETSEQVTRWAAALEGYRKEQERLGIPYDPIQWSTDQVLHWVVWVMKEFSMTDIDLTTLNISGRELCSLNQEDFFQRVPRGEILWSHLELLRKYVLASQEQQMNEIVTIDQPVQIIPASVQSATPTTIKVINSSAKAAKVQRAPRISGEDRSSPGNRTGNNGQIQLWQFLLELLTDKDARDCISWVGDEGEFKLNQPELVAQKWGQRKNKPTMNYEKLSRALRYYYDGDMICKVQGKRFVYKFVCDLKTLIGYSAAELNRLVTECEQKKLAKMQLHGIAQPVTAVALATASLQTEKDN
Summary of the method: as §1

ERG = biological target: T4, ERG (Homo sapiens, UniProt P11308 1-479); settings: protein: recombinant; tags: N-terminal GST; dsDNA, one strand shown
T4 sequence: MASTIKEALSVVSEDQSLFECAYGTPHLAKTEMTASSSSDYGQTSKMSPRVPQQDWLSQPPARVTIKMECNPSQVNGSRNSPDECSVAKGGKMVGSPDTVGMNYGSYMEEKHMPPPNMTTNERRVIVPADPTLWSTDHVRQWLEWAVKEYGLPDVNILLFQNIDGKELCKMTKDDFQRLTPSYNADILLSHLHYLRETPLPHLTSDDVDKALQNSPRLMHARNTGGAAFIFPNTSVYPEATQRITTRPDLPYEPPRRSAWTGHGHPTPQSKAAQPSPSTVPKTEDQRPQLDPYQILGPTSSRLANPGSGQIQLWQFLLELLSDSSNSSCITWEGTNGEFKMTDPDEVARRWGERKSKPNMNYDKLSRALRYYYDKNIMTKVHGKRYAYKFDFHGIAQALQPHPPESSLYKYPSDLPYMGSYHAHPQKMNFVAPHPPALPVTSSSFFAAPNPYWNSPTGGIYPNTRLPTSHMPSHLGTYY
Summary of the method: as §1

ELF1 = ELF1 (Homo sapiens, UniProt P32519 1-619); settings: protein: recombinant; tags: N-terminal GST; dsDNA, one strand shown
Summary of the method: as §1

EHF = biological target: T5, EHF (Homo sapiens, UniProt Q9NZC4 1-300); settings: protein: recombinant; tags: N-terminal GST; dsDNA, one strand shown
T5 sequence: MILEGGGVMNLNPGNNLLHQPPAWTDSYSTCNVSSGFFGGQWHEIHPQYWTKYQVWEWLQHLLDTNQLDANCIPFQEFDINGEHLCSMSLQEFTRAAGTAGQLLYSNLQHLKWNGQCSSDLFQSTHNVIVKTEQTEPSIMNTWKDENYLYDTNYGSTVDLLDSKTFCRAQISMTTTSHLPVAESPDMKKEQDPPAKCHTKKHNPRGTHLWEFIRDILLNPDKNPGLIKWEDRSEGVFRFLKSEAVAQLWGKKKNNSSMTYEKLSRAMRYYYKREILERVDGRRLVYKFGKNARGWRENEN
Summary of the method: as §1

SPI1 = SPI1 (Homo sapiens, UniProt P17947 1-270); settings: protein: recombinant; tags: N-terminal GST; dsDNA, one strand shown
Summary of the method: as §1

SPIB = SPIB (Homo sapiens, UniProt Q01892 1-262); settings: protein: recombinant; tags: N-terminal GST; dsDNA, one strand shown
Summary of the method: as §1

ELK3 = biological target: T6, ELK3 (Homo sapiens, UniProt P41970 1-407); settings: protein: recombinant; tags: N-terminal GST; dsDNA, one strand shown
T6 sequence: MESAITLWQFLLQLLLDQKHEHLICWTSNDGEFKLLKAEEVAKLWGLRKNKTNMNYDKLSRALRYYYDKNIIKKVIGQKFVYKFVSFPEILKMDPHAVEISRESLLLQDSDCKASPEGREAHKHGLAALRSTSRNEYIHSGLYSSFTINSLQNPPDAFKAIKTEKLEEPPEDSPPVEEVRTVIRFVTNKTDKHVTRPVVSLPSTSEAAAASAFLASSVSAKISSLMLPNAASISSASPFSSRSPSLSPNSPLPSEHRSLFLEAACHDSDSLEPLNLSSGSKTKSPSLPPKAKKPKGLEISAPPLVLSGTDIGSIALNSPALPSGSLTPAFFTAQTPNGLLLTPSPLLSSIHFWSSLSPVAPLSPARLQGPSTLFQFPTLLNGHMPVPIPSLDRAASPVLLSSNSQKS
Summary of the method: as §1

FEV = biological target: T7, FEV (Homo sapiens, UniProt Q99581 1-238); settings: protein: recombinant; tags: N-terminal GST; dsDNA, one strand shown
T7 sequence: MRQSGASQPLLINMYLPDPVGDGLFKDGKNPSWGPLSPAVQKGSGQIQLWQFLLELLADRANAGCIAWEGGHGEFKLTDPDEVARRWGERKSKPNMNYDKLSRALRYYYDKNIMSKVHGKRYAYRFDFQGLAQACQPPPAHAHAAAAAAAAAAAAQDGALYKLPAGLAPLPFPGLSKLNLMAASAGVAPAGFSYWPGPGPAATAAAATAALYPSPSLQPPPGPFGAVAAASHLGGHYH
Summary of the method: as §1

ETV5 = ETV5 (Homo sapiens, UniProt P41161 1-510); settings: protein: recombinant; tags: N-terminal GST; dsDNA, one strand shown
Summary of the method: as §1

HSF1 = HSF1 (Homo sapiens, UniProt Q00613 1-529); settings: protein: recombinant; tags: N-terminal GST; chain copies: 3; dsDNA, one strand shown
Summary of the method: as §1

SPIC = biological target: T8, SPIC (Homo sapiens, UniProt Q8N5J4 1-248); settings: protein: recombinant; tags: N-terminal GST; dsDNA, one strand shown
T8 sequence: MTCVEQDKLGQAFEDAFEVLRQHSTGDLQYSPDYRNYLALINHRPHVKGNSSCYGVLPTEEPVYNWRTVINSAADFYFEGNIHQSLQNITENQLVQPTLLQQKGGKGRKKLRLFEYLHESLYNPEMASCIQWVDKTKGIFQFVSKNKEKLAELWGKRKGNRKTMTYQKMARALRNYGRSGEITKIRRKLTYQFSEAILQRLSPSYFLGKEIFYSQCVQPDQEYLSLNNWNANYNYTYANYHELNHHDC
Summary of the method: as §1

ELF4 = ELF4 (Homo sapiens, UniProt Q99607 1-663); settings: protein: recombinant; tags: N-terminal GST; dsDNA, one strand shown
Summary of the method: as §1

ELK4 = biological target: T9, ELK4 (Homo sapiens, UniProt P28324-2 1-405); settings: protein: recombinant; tags: N-terminal GST; dsDNA, one strand shown
T9 sequence: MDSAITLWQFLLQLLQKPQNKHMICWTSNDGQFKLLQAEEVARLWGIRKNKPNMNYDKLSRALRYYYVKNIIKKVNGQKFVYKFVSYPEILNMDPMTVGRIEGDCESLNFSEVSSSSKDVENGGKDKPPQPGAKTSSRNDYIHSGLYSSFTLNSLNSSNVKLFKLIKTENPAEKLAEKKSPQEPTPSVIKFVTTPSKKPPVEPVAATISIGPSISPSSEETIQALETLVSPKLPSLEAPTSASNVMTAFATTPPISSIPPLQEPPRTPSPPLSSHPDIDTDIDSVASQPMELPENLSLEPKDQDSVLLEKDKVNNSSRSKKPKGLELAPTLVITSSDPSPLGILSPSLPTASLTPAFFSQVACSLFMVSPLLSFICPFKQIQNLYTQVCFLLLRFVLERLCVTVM
Summary of the method: as §1

ETV2 = biological target: T10, ETV2 (Homo sapiens, UniProt O00321 1-342); settings: protein: recombinant; tags: N-terminal GST; dsDNA, one strand shown
T10 sequence: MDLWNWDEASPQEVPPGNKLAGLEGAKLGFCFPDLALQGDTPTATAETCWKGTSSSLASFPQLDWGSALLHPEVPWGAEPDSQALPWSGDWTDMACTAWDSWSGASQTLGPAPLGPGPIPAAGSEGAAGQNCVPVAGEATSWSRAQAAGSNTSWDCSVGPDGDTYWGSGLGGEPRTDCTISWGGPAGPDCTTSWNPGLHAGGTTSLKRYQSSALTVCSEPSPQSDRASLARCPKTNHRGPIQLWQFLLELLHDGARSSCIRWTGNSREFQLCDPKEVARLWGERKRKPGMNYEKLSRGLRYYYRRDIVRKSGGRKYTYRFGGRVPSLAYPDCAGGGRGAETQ
Summary of the method: as §1

ELF3 = biological target: T11, ELF3 (Homo sapiens, UniProt P78545 1-371); settings: protein: recombinant; tags: N-terminal GST; dsDNA, one strand shown
T11 sequence: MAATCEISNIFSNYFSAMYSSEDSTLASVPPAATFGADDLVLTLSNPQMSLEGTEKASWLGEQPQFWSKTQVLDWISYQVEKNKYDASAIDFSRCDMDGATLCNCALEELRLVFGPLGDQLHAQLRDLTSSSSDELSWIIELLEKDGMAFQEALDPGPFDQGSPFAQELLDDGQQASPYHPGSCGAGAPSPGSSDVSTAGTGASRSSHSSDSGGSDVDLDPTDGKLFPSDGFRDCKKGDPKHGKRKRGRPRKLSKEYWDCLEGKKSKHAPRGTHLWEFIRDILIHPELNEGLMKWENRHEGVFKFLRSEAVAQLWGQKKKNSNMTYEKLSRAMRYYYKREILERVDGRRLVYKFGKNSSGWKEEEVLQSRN
Summary of the method: as §1

CRX = CRX (Homo sapiens, UniProt O43186 1-299); settings: protein: recombinant; tags: N-terminal GST; dsDNA, one strand shown
Summary of the method: as §1

ETV1 = ETV1 (Homo sapiens, UniProt P50549 1-477); settings: protein: recombinant; tags: N-terminal GST; dsDNA, one strand shown
Summary of the method: as §1

Chain of ETV5 (P41161 whole entry): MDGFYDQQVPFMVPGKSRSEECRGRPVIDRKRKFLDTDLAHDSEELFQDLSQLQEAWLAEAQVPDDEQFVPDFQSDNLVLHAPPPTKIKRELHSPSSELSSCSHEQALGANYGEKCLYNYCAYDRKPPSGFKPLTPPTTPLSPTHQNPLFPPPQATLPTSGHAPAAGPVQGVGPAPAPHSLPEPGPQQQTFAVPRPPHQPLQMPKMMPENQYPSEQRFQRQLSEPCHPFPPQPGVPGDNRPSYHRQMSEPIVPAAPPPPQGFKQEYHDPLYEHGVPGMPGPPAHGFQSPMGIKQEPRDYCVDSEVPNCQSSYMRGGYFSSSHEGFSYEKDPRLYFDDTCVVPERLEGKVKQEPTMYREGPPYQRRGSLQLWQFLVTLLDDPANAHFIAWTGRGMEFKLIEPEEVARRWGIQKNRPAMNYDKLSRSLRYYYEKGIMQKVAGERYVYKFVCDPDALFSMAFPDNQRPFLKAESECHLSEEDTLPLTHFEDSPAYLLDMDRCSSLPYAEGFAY
Chain of CRX (O43186 whole entry): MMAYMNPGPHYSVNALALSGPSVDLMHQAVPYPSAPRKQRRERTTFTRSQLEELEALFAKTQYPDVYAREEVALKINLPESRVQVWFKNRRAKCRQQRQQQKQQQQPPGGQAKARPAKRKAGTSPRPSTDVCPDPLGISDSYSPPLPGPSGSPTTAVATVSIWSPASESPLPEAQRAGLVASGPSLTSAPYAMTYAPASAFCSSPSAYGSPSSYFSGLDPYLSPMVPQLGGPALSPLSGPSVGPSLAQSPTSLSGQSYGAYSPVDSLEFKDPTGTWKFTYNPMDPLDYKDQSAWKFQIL
Chain of SPIB (Q01892 whole entry): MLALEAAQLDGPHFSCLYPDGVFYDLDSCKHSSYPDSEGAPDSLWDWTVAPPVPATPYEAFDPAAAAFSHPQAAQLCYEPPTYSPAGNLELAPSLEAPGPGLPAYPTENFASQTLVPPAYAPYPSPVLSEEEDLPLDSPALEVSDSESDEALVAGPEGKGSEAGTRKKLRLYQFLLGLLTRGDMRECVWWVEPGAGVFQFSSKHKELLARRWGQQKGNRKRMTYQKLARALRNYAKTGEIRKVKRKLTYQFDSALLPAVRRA
Chain of ELF1 (P32519 whole entry): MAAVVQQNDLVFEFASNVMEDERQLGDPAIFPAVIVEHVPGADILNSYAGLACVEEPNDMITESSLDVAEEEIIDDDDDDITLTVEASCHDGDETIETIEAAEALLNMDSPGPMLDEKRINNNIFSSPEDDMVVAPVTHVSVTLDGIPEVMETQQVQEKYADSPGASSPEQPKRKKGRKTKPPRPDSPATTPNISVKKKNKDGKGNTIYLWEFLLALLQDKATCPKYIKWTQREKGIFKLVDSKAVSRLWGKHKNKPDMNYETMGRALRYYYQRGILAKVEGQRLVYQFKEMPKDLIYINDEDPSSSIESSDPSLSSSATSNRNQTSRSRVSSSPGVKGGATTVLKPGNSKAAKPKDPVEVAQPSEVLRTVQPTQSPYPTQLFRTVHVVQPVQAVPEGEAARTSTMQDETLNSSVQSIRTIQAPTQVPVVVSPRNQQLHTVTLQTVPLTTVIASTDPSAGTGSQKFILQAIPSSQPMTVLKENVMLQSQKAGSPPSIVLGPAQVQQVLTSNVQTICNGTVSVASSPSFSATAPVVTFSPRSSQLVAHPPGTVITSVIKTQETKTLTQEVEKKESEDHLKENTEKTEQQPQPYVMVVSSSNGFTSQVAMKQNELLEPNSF
Chain of ETV1 (P50549 whole entry): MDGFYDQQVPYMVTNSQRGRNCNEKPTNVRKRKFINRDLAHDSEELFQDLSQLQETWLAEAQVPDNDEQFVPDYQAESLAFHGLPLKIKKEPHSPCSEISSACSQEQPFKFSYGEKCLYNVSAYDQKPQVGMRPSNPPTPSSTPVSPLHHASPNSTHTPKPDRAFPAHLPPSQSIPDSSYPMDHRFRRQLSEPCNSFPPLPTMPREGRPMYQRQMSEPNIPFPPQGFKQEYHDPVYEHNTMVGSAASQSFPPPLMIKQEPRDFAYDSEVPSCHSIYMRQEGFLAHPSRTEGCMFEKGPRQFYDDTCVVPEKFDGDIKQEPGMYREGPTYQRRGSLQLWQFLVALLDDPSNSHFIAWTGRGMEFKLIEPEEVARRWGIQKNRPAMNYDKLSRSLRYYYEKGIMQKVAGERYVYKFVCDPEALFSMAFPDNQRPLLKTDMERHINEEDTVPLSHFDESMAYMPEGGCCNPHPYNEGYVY
Chain of HSF1 (Q00613 whole entry): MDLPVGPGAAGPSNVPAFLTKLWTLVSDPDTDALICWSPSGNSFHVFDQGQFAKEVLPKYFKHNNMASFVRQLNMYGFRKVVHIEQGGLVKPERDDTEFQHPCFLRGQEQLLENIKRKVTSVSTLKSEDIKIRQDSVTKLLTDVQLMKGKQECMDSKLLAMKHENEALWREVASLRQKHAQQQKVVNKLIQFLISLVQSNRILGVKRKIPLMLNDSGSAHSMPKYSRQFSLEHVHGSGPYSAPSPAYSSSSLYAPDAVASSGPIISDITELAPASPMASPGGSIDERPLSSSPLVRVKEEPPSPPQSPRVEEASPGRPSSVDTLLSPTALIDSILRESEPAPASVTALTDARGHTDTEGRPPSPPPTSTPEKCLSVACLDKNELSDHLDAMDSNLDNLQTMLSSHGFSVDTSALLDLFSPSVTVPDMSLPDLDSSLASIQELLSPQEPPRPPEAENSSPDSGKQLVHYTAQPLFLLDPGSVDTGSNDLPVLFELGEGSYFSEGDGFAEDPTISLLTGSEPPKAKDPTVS
Chain of ELF4 (Q99607 whole entry): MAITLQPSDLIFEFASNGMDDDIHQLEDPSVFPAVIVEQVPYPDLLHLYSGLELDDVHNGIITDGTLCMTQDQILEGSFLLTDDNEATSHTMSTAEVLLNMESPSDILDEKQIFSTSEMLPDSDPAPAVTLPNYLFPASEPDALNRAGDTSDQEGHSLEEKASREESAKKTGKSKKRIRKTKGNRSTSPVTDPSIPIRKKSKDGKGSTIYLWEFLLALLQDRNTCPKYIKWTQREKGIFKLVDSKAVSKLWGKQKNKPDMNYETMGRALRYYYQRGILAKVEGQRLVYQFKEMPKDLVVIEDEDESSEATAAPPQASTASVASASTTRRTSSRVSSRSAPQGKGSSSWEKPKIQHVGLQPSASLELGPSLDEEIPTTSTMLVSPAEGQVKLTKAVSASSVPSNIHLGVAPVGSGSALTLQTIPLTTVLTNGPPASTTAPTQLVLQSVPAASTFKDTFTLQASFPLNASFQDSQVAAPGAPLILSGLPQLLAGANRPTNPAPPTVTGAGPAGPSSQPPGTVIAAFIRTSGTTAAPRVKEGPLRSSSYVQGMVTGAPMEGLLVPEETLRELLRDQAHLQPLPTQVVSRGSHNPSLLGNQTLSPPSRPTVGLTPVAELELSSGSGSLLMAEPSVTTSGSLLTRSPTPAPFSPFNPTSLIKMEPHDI

What does the source list for TAGCCT?
binding signal (FLI1): 1.27 fold enrichment (6-mer frequency, TF over GST control); binding signal (ELK1): 1.21 fold enrichment (6-mer frequency, TF over GST control); binding signal (GABPA): 1.18 fold enrichment (6-mer frequency, TF over GST control); binding signal (ERG): 1.23 fold enrichment (6-mer frequency, TF over GST control); binding signal (ELF1): 1.28 fold enrichment (6-mer frequency, TF over GST control); binding signal (EHF): 1.26 fold enrichment (6-mer frequency, TF over GST control); binding signal (SPI1): 1.23 fold enrichment (6-mer frequency, TF over GST control); binding signal (SPIB): 1.2 fold enrichment (6-mer frequency, TF over GST control); binding signal (ELK3): 1.14 fold enrichment (6-mer frequency, TF over GST control); binding signal (FEV): 1.26 fold enrichment (6-mer frequency, TF over GST control); binding signal (ETV5): 1.22 fold enrichment (6-mer frequency, TF over GST control); binding signal (HSF1): 1.43 fold enrichment (6-mer frequency, TF over GST control); binding signal (SPIC): 1.17 fold enrichment (6-mer frequency, TF over GST control); binding signal (ELF4): 1.24 fold enrichment (6-mer frequency, TF over GST control); binding signal (ELK4): 1.18 fold enrichment (6-mer frequency, TF over GST control); binding signal (ETV2): 1.22 fold enrichment (6-mer frequency, TF over GST control); binding signal (ELF3): 1.27 fold enrichment (6-mer frequency, TF over GST control); binding signal (CRX): 1.53 fold enrichment (6-mer frequency, TF over GST control); binding signal (ETV1): 1.26 fold enrichment (6-mer frequency, TF over GST control)
